Among the data in the OligoGym collection are sensor-assay potency score (higher = more potent) values, retold here.
Note: reference of the scale not given here.

In one assay the target is VGLL2. Description: pooled miR-30 sensor sort-seq; sequence = guide strand. The settings on record: shRNA.
On to TTACTTCTCTACCACAGTCTTA, for which the sensor-assay potency score (higher = more potent) is -0.551. Still for that read-out and setting: as for TAACAAAATAATTCACATCAGC, the figure is -0.803; as for TAAGTGAAGAGGACGCAGCGGG, -0.197; as for TTGACTTCTCTTTACTTCTCTA, -0.415. In turn, TAAAATCTGACAGTAGTAGTGC came in with a sensor-assay potency score (higher = more potent) of 0.941.

In the case of TTGTCTAACAACAGCTGCATTT, the sensor-assay potency score (higher = more potent) was -1.41. The same measure, in the same setting: in the case of TTGGATTTGCTCTTTCAGCAGC it was -0.344; in that of TATAATCACACTACCTAACAAA, -1.39; in that of TTCTCTACCACAGTCTTAGATG, -1.22.

A further assay concerns the target VIPR2. Described as above. The settings on record: shRNA.
As for TTTGAGACCTCAGAAGCTCTGC, the sensor-assay potency score (higher = more potent) came out at 0.397. With TTGCTGAAGACTTTTGGGCAGG, the sensor-assay potency score (higher = more potent) is -1.06. TAAAACGTGATCTTGCTCTCAT had a sensor-assay potency score (higher = more potent) of 1.2. On the same count and under the same terms, as for TTTGCTGTAAAAATTGCTGAAG, the figure is -0.647.

Consider TTTCGCTTCAGCTCGCACTGCA, for which the sensor-assay potency score (higher = more potent) came out at 0.156.

Take TCTTGTACTGAGACTGGTCGTT: the sensor-assay potency score (higher = more potent) is -0.0864.

With TTGACCAGCACTGAGATGGCTC, the sensor-assay potency score (higher = more potent) was -0.324.

TTCAGGTGGATGTAATTCCTGG: the sensor-assay potency score (higher = more potent) is -0.512. On to TTTTGCTTATGTTTCCTGCTTT, for which the sensor-assay potency score (higher = more potent) was determined as 0.362.

With TTCACCAGAATATAAAACGTGA, the sensor-assay potency score (higher = more potent) is -0.447. The same measure, in the same setting: as for TCTGGGAACGTCTCTGACCATC, the figure is -1.08. Turning to TAGTGGACGCCGAACAGCGGGA, the sensor-assay potency score (higher = more potent) was -0.939.

The next assay concerns the target VKORC1. The description is as above. Conditions: shRNA.
For the sequence ATAGCATAGGTGGTGATACAAA, the sensor-assay potency score (higher = more potent) is -1.7.

Sequence TCATAGAGCACGAAGAACAGGA yielded a sensor-assay potency score (higher = more potent) of 0.298. The same measure, in the same setting: in the case of AGCACGAAGAACAGGATCCAGG it was -2.45. The same measure, in the same setting: in the case of TAGAGCGAGAGCACTAAGCCCG it was -0.598. In the case of TCACGTTGATAGCATAGGTGGT, the sensor-assay potency score (higher = more potent) is -0.749. Still for that read-out and setting: in the case of TTGGACCTTCCGGAAACTGAGC it was -1.21; in that of TTGATTGAGGATGCTGTCCTGT, 0.167.

Consider TTGATAGCATAGGTGGTGATAC, for which the sensor-assay potency score (higher = more potent) is -0.976. Still for that read-out and setting: in the case of ATAGGTGGTGATACAAACAATG it was -1.33. For the sequence AACAATGCAGAAATCATAGAGC, the sensor-assay potency score (higher = more potent) is -0.667. With TAGAGCACGAAGAACAGGATCC, the sensor-assay potency score (higher = more potent) is -0.705. The same measure, in the same setting: as for TAGGTGGTGATACAAACAATGC, the figure is -1.84.

The next assay addresses VN1R2. The assay is described as above. The settings on record: shRNA.
As to TTGGGGTAGAGATTGTTCCTAC, the sensor-assay potency score (higher = more potent) is -0.232. On to TTTTACTTTCATCTCTGCCCAC, for which the sensor-assay potency score (higher = more potent) is -0.563. The same measure, in the same setting: in the case of TTCTTTGTGATGTTGTTGTTGC it was -0.241; in that of TAAACGTAGGTGATGAAGGAAA, -0.975. Take TACAAGACCAAAACGATGGAGC: the sensor-assay potency score (higher = more potent) is -0.2.

As to TAACATAATGCAAAGGTGCTCA, the sensor-assay potency score (higher = more potent) was -0.437.

For the sequence TTAGATAGGATAACCAAGGAGT, the sensor-assay potency score (higher = more potent) was -0.311.
